Assay results as given in PubChem BioAssay AID485314 (National Center for Advancing Translational Sciences (NCATS), 2010).
Hit rate of the full screen: of about 340,000 compounds, about 4,500 (1.3%) were called active. Inconclusive results (about 5%) are left out. The list comes from a sample in which actives are over-represented; it also holds similar structures and randomly drawn compounds. Values without a mark were called inactive. Calls come from the whole dose curve; as a rule, active = well fitted inhibition curve with a large enough effect; inconclusive = small, poorly fitted or top-dose-only effect, or another doubt; inactive = no such curve, though single readings can be large or run the other way.

Molecular target: DNA polymerase beta (Homo sapiens) (UniProt P06746)
Experiment: qHTS Assay for Inhibitors of DNA Polymerase Beta
Settings: Pol beta primer extension/strand displacement, fluorescence kinetic; series mostly up to 114 µM; activity change, negative = inhibition: at the top concentration
Procedure, shortened: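 Pol beta (10 nM) was preincubated with compound for 15 min at room temperature. The reaction was then started with 50 nM substrate and read immediately and after a further 10 min at room temperature.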
% is set by controls: 0 for no effect and ±100 for the full control effect; potency is the fitted concentration of half-maximal effect.

| Structure (SMILES) | activity change, negative = inhibition | Potency |
| --- | --- | --- |
| CC1CCN(S(=O)(=O)c2ccc3c(ccn3CCC(=O)NCc3ccc(N(C)C)cc3)c2)CC1 | -2.55% | – |
| CC(C)CNC(=O)COC(=O)/C=C/c1ccccc1[N+](=O)[O-] | 24.6% | – |
| O=C(NNC(=O)c1cc2c(s1)CCCC2)c1ccccc1 | -1.77% | – |
| CCOC(=O)c1c(C)[nH]c(CCC(=O)Nc2ccc(OC)c(OC)c2)c1C | 4.37% | – |
| COc1cc(OC)cc(C(=O)Nc2c(C(=O)Nc3ccc(F)cc3)oc3ccccc23)c1 | -2.89% | – |
| CCc1c(C)nc2cc(-c3cccs3)[nH]n2c1=O | 8.34% | – |
| CCCCNC(=O)C1CCCN(c2nnc(C)c3c(C)n(-c4ccc(Cl)cc4)nc23)C1 (centres undefined) | 37% | – |
| CCC(=O)Nc1ccc2nn(-c3ccc(F)cc3)nc2c1 | 21.1% | – |
| Cc1nc2sc(C)c(C)n2c(=O)c1S(=O)(=O)NCCc1ccc(Cl)cc1 | -2.13% | – |
| CC(C)(C)C1C/C(=C/c2ccco2)C(=O)/C(=C/c2ccco2)C1 (centres undefined) | – | 10 µM (active) |
| Cc1ccc(C)n1C(Cc1ccccc1)C(=O)O (centres undefined) | – | 10 µM (active) |
| COc1ccc(OC)c(NC(=O)CSc2nc3ccccc3nc2N2CCCCC2)c1 | -7.89% | – |
| COc1ccc(-c2c(C)c3ccc(O)c(CN4CCCC4)c3oc2=O)cc1OC | 1.07% | – |
| COc1ccc(OC(C)C(=O)NCCc2nc3ccccc3[nH]2)cc1 (centres undefined) | 3.64% | – |
| CCOC(=O)C(Cc1ccccc1)NC(=O)CCC(=O)c1ccc(OC)cc1 (centres undefined) | 4.15% | – |
| CCC(CC)c1nnc(NC(=O)/C=C/c2ccco2)s1 | -1.2% | – |
| CCOC(=O)c1ccc(-c2ccc(/C=C(\C#N)C(=O)Nc3ccc(C)cc3)o2)cc1 | 9.25% | – |
| C/C=C(/C)C(=O)Nc1cccc(C2=NOC3(C2)C[C@@H](C(N)=O)N(C(=O)C2(C)CC2)C3)c1 (some centres undefined) | 14.5% | – |
| O=C(NCc1ccccc1Cl)C1=Cc2cc(Br)ccc2OC1 | 1.78% | – |
| COc1ccc(N2CCN(C3=NS(=O)(=O)C(c4cccc(Br)c4)=C3C)CC2)cc1 | -13.7% | – |
| CCc1cccc(-n2nnc(-c3nsc(NC(=O)c4ccc(C)cc4)n3)c2C)c1 | -13.5% | – |
| CCOc1ccccc1CNC(=O)c1ccc(-n2c(C)cc3c2CCC(C)C3)cc1 (centres undefined) | -5.46% | – |

| Structure (SMILES) | activity change, negative = inhibition | Potency |
| --- | --- | --- |
| COc1ccc(C)cc1Nc1nc2ccccc2c2nnc(C)n12 | -0.842% | – |
| CC(C)c1ccc(NS(=O)(=O)c2ccc3[nH]cc(C(=O)NC4CCCC4)c(=O)c3c2)cc1 | – | 20 µM (active) |
| O=C1c2cccc3cccc(c23)C(=O)N1CCCCCc1n[nH]c(=S)o1 | 0.636% | – |
| Cc1nn(-c2ccc(N3CCCCC3)nn2)c(C)c1CCC(=O)NCc1ccccc1F | 4.44% | – |
| O=C(CSc1ncc(S(=O)(=O)c2ccc(Br)cc2)c(=O)[nH]1)Nc1ccc2c(c1)OCCO2 | -20% | – |
| Cc1cccc2nc(-c3ccc(Cl)s3)c(Nc3ccc4c(c3)OCCO4)n12 | -14.7% | – |
| COc1ccccc1Nc1c2c(nc3ccc(NC(=O)/C=C/c4cc(OC)c(OC)c(OC)c4)cc13)CCCC2 | -13% | – |
| COc1cccc(CNC(=O)CCc2nc(-c3ccc(C)cc3)no2)c1 | 0.0036% | – |
| Cc1ccsc1-c1cc(C(=O)O)c2c(ccc3ccccc32)n1 | 13.8% | – |
| COc1cccc(Cn2c(SCc3ccc(C(=O)N4CCCCC4)cc3)nc3ccncc32)c1 | 55.1% | – |
| S=C(NCc1ccc2c(c1)OCO2)NCc1ccco1 | 1.93% | – |
| CCc1ccc(CN(Cc2ccco2)C(=O)COc2ccc(Cl)c(C)c2)cc1 | 0.226% | – |
| O=C(Nc1ccc(S(=O)(=O)Nc2nccs2)cc1)c1cc(=O)[nH]c2ccccc12 | 14.3% | – |
| COc1ccc(-c2nc3ccc(C(=O)NCc4ccc(C)cc4)cc3nc2-c2ccc(OC)cc2)cc1 | -29.7% | – |
| CCSc1ncnc2c(C#N)c3n(c12)CCCCC3 | -0.0615% | – |
| NNC(=O)C1CCCn2c1nc1sc3c(c1c2=O)CCCC3 (centres undefined) | 2.75% | – |
| COc1ccc(CCNc2nc3c(-c4cccc(F)c4)nnn3c3ccccc23)cc1OC | 40.6% | – |
| COc1cc2c(C(=O)O)c(C)n(C)c2c2ccccc12 | 27.9% | – |
| Oc1ccc(-c2nc3ccc(Cl)cn3c2Nc2ccc3c(c2)OCO3)cc1 | -2.41% | – |
| Cc1cc(C)nc(N2CCN(c3ncnc4c3oc3ccccc34)CC2)n1 | 2.21% | – |
| O=C(COc1ccc(Cl)cc1)Nc1ccccc1CO | 11.2% | – |
| Cc1nnc(NC(=O)/C=C/c2ccco2)s1 | – | 31.6 µM (active) |

| Structure (SMILES) | activity change, negative = inhibition | Potency |
| --- | --- | --- |
| Cc1cccc(C(=O)OCC(=O)Nc2ccc(F)cc2)c1 | -11.2% | – |
| O=C(N/N=C/c1ccc(OC(=O)c2ccccc2Cl)cc1)c1ccc(O)cc1 | 17.4% | – |
| O=C(CCCN1C(=O)/C(=C\c2ccco2)SC1=S)Nc1cccc2ccccc12 | – | 10 µM (active) |
| N#Cc1c(N2CCCCC2)nc(N)c2c(N)nc(SCC(=O)O)cc12 | – | 35.5 µM (active) |
| CN1C(=O)/C(=C/c2ccco2)SC1=Nc1cccc(C(=O)O)c1 | – | 17.8 µM (active) |
| COc1ccc(-c2c(C)c3ccc(O)c(CN4CCN(C)CC4)c3oc2=O)cc1OC | 27.4% | – |
| COc1cccc(-c2nnc3n(CCc4ccccc4)c(=O)c4ccccc4n23)c1O | 2.27% | – |
| CCc1ccc(NC(=O)Cn2nnc(C(=O)NCc3ccc4c(c3)OCO4)c2N)cc1 | 21.7% | – |
| O=C(COC(=O)c1ccc(F)cc1F)Nc1ncccn1 | – | 35.5 µM (active) |
| C/C=C\C=C\C(=O)N1CC2(CC(c3cccc(NC(=O)/C(C)=C\C)c3)=NO2)C[C@H]1C(N)=O (some centres undefined) | 9.09% | – |
| COc1ccc(S(=O)(=O)N(CCCN2CCCC2=O)Cc2cc3c(C)ccc(C)c3[nH]c2=O)cc1 | – | 89.1 µM (active) |
| Cc1ccc2nc(-c3ccc(O)cc3)c(Nc3ccc4c(c3)OCO4)n2c1 | 39.3% | – |
| O=C(N/N=C/c1ccccn1)c1ccc(S(=O)(=O)N2CCCCCC2)cc1 | – | 20 µM (active) |
| CN1C=CC=C/C1=C1\SC(=S)N(Cc2ccccc2)C1=O | 6.67% | – |
| COc1cc([C@H](Cc2ccccc2)NC(C)=O)oc(=O)c1 | – | 17.8 µM (active) |
| Cc1ccc(N2NC(=O)/C(=C/C=C/c3ccco3)C2=O)cc1C | – | 35.5 µM (active) |
| COc1ccc(N2CCN(C(=O)COc3ccc4c(C)cc(=O)oc4c3)CC2)cc1 | 0.172% | – |
| COc1ccc(N(Cc2cc3cc(OC)ccc3[nH]c2=O)S(C)(=O)=O)cc1 | – | 4.47 µM (active) |
| Cc1ccc(-c2nc3cccc(C)n3c2Nc2ccc3c(c2)OCCO3)cc1 | 26.9% | – |
| COCCNC(=O)CSc1nc(-c2ccccc2)[nH]c1-c1ccc(C)cc1 | 5.82% | – |
